For six molecules, inhibition results are on record in ChEMBL document CHEMBL1961873, “Compounds: GSK PKIS; Assays: Nanosyn kinase panel” (2012).

Molecules are shown by their SMILES.

The target in assay [1] is RAC-alpha serine/threonine-protein kinase (Homo sapiens) (UniProt P31749). The conditions noted are these: at 0.1 µM.
Assay [2] shares this target. The conditions noted are these: at 1 µM.
Assay [3] deals with RAC-beta serine/threonine-protein kinase (Homo sapiens) (UniProt P31751). The conditions noted are these: at 0.1 µM.
The target is the same in assay [4]. The conditions noted are these: at 1 µM.
Assay [5] has as its target RAC-gamma serine/threonine-protein kinase (Homo sapiens) (UniProt Q9Y243). The conditions noted are these: at 0.1 µM.
Assay [6] shares this target. The conditions noted are these: at 1 µM.
In assay [7] the target is G protein-coupled receptor kinase 6 (Homo sapiens) (UniProt P43250). The conditions noted are these: at 0.1 µM.
Assay [8] shares this target. The conditions noted are these: at 1 µM.
Assay [9] has as its target T1, Rhodopsin kinase GRK7 (Homo sapiens) (UniProt Q8WTQ7).
T1 sequence (whole entry): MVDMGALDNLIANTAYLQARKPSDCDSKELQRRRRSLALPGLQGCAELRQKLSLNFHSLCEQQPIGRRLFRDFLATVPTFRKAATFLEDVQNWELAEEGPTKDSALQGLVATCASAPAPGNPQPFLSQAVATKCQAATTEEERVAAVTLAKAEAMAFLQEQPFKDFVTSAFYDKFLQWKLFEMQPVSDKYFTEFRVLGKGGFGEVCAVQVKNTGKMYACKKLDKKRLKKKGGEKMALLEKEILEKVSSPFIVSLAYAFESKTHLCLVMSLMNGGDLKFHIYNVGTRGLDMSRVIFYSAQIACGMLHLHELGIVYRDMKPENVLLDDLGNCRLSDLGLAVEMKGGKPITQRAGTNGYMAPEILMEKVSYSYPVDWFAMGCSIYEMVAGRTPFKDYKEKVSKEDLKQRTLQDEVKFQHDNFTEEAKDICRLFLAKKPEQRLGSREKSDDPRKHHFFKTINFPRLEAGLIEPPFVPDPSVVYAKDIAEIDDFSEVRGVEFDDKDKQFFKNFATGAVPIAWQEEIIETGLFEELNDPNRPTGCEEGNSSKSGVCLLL
The conditions noted are these: at 0.1 µM.

The target of assay [10] is T1, Rhodopsin kinase GRK7 (Homo sapiens). The conditions noted are these: at 1 µM.
The target in assay [11] is Serine/threonine-protein kinase MRCK alpha (Homo sapiens) (UniProt Q5VT25). The conditions noted are these: at 0.1 µM.
Assay [12] shares this target. The conditions noted are these: at 1 µM.
The target in assay [13] is Serine/threonine-protein kinase MRCK beta (Homo sapiens) (UniProt Q9Y5S2). The conditions noted are these: at 0.1 µM.
Assay [14] shares this target. The conditions noted are these: at 1 µM.
For assay [15], the target named is Ribosomal protein S6 kinase alpha-5 (Homo sapiens) (UniProt O75582). The conditions noted are these: at 0.1 µM.
Assay [16] shares this target. The conditions noted are these: at 1 µM.
Assay [17] addresses Ribosomal protein S6 kinase alpha-4 (Homo sapiens) (UniProt O75676). The conditions noted are these: at 0.1 µM.
The target is the same in assay [18]. The conditions noted are these: at 1 µM.
The target of assay [19] is Ribosomal protein S6 kinase beta-1 (Homo sapiens) (UniProt P23443). The conditions noted are these: at 0.1 µM.
The target is the same in assay [20]. The conditions noted are these: at 1 µM.

Chain of Serine/threonine-protein kinase MRCK alpha (Homo sapiens) (Q5VT25 whole entry): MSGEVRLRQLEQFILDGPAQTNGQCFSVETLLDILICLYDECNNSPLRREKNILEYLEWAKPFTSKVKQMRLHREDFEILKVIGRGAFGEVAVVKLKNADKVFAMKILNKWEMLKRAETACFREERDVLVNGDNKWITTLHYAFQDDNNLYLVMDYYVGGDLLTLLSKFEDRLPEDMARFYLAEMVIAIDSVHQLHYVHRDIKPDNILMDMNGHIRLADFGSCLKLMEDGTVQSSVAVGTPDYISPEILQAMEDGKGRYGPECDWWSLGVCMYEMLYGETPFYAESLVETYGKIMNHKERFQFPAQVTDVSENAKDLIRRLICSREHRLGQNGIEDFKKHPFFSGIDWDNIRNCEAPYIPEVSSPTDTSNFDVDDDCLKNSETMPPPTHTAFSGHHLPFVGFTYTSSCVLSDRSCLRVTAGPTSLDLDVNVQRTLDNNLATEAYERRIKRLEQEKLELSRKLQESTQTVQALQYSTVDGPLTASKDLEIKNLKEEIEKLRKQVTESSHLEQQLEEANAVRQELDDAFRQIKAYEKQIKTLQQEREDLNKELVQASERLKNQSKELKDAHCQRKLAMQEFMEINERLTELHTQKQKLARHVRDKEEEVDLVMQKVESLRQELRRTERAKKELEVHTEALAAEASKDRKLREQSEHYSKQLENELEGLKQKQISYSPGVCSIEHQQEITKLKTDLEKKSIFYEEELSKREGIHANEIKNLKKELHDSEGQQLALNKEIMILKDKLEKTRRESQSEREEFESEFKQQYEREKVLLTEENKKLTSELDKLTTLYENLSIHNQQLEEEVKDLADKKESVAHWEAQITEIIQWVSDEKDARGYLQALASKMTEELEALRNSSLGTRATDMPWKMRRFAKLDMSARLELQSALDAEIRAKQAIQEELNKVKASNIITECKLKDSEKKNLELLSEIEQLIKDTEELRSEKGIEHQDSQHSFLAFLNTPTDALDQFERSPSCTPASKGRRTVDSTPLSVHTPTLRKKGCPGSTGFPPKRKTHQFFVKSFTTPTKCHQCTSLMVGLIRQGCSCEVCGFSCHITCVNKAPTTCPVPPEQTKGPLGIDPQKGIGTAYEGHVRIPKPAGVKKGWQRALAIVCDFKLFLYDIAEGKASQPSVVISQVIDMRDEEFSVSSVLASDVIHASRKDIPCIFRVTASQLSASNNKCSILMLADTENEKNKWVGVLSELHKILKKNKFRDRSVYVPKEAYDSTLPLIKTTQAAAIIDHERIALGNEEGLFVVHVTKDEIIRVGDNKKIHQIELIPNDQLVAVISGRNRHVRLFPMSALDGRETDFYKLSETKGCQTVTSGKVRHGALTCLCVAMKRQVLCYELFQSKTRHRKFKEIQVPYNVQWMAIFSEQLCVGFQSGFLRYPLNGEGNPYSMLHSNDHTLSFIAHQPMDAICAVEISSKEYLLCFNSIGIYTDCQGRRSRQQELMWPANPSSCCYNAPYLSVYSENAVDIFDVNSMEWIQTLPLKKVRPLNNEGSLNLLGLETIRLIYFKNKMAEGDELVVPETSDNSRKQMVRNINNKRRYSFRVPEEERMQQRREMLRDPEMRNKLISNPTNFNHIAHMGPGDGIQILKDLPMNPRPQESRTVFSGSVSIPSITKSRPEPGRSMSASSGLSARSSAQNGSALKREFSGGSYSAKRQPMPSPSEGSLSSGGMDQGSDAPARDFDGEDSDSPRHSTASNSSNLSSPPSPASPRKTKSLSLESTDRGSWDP
Chain of Serine/threonine-protein kinase MRCK beta (Homo sapiens) (Q9Y5S2 whole entry): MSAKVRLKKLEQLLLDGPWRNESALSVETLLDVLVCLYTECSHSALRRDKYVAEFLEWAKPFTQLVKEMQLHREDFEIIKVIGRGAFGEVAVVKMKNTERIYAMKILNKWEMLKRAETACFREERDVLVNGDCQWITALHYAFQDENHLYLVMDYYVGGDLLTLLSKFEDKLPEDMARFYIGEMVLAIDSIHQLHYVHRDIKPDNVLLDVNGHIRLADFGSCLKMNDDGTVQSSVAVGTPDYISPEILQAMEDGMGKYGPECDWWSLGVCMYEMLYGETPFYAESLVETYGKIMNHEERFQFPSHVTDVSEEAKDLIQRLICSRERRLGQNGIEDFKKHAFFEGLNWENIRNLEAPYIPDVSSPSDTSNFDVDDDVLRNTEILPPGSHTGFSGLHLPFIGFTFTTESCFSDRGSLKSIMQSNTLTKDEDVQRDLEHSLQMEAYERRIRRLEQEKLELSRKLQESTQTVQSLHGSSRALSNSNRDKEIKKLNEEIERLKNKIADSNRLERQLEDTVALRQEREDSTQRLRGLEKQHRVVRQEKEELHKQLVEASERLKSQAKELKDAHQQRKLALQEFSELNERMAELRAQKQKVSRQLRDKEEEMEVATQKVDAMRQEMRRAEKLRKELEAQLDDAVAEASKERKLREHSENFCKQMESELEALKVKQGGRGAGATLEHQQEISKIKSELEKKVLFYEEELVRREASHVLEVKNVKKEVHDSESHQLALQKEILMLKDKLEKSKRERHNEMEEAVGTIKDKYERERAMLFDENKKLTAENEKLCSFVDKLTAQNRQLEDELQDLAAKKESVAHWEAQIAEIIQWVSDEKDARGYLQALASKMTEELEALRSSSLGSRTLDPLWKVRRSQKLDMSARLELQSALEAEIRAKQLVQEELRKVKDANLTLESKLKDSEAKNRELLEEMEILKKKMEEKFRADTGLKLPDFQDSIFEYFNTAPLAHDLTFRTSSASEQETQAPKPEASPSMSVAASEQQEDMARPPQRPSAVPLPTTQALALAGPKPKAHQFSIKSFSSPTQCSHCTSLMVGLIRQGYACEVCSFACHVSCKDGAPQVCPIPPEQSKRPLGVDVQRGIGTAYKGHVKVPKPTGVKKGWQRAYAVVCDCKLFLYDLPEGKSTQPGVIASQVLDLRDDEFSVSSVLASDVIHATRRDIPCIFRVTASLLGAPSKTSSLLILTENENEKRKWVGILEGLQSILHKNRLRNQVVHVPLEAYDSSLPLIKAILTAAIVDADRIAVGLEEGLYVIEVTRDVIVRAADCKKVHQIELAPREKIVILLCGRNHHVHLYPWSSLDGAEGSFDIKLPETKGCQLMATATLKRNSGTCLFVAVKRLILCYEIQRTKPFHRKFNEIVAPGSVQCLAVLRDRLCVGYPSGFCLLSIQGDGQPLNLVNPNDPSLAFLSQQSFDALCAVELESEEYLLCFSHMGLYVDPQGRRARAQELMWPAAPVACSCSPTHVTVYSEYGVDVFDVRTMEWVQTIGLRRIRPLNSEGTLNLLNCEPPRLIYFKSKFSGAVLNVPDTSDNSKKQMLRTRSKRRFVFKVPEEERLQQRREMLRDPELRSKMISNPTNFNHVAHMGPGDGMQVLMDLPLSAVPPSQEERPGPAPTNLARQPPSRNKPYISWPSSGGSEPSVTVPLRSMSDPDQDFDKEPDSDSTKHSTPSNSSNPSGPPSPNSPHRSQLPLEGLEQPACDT
Chain of RAC-alpha serine/threonine-protein kinase (Homo sapiens) (P31749 whole entry): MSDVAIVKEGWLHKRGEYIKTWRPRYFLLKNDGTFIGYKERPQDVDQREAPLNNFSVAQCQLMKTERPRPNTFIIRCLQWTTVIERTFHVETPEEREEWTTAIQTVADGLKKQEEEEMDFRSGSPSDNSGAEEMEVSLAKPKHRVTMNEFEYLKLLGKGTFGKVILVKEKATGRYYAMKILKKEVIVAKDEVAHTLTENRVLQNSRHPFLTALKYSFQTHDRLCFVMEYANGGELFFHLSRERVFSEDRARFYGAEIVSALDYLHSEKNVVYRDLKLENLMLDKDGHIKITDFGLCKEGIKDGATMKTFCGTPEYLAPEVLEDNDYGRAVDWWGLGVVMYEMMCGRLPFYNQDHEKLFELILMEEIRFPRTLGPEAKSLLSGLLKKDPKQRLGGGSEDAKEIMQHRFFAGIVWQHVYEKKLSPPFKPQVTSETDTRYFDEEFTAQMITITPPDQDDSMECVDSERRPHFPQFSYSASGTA
Chain of Ribosomal protein S6 kinase alpha-5 (Homo sapiens) (O75582 whole entry, looked up): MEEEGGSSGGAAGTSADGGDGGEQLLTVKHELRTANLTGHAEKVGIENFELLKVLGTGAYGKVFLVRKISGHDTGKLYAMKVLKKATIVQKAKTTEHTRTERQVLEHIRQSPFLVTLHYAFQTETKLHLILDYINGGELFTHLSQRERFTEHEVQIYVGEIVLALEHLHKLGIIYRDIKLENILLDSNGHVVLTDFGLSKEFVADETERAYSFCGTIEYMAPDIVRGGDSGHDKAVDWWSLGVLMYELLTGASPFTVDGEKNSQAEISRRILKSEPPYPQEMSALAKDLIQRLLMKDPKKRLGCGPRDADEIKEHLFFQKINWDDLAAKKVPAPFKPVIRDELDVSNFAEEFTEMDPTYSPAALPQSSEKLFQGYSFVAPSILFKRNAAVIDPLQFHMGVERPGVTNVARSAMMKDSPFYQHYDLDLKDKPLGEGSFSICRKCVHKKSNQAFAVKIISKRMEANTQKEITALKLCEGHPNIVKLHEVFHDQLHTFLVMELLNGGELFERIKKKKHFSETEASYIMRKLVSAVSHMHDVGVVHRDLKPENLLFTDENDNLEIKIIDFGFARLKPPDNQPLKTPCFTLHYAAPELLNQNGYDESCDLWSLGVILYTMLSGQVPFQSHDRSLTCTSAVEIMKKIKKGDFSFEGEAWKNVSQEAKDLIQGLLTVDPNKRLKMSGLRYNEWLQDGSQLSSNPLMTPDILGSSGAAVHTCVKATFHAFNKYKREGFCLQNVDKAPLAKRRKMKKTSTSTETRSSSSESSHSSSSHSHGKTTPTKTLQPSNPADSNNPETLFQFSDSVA

A word on the inhibition: it is the change of the read-out against control, counted positive when it falls. As to `NC(=O)c1ccc2c(-c3ccnc(NCCCO)n3)c(-c3ccc(F)cc3)nn2c1`, the inhibition in assay [1] was 0.79%; in assay [2], -0.47%; in assay [3], 1.62%; in assay [4] it was 1.08%; in assay [5], 1.04%; in assay [6], 2.17%. Further, the inhibition in assay [7] turned out to be 0.86%; in [8], 2.38%; in assay [9], 1.93%; in [10] it was 4.08%; in assay [11] it was 0.04%; in [12] it was 2.55%. Besides, the inhibition turned out to be 0.29% in assay [13]; 2.28% in [14]; 11.4% in assay [15]; 8.01% in assay [16]; 1.44% in [17]; 2.05% in assay [18]. Besides, the inhibition in assay [19] was found to be 1.72%; in [20] it was 1.46%.

Turning to `CS(=O)(=O)Nc1ccc(-c2cc(-c3ccccc3)cc(C(N)=O)c2N)cc1`, the inhibition in assay [1] is 0.58%; in [2], -0.28%; in [3] it was 0.22%; in assay [4] it was 1.28%; in assay [5] it was -0.36%; in assay [6], 2.53%. The inhibition in assay [7] was 1.1%; in assay [8], 1.69%; in assay [9], 7.08%; in assay [10], 1.49%; in [11], -0.32%; in assay [12] it was 0.21%. Also, the inhibition is 0.74% in assay [13]; 1.3% in [14]; 3.96% in assay [15]; 1.83% in [16]; -0.81% in [17]; 0.34% in assay [18]. For the same molecule, the inhibition is -1.22% in assay [19] and 0.07% in [20].

`CS(=O)(=O)CCNCc1ccc(-c2ccc3ncnc(Nc4ccc(OCc5ccccc5)cc4)c3c2)o1`: the inhibition was 0.6% in assay [1]; 0.62% in [2]; 0.5% in assay [3]; 1.64% in [4]; 0.25% in [5]; 2% in [6]. The inhibition in assay [7] was 3.01%; in [8], 3.33%; in assay [9] it was 4.51%; in assay [10] it was 4.87%; in assay [11], -0.82%; in [12] it was -2.61%. The inhibition in [13] was found to be 0.05%; in assay [14], 1.22%; in assay [15] it was 1.86%; in [16] it was 0.66%; in assay [17] it was 3.06%; in assay [18], 2.56%. In addition, the inhibition was found to be 1.52% in assay [19] and 2.62% in assay [20].

On to `CC1(C)CC(n2cnc(-c3ccc(F)cc3)c2-c2ccnc(N)n2)CC(C)(C)N1`, for which the inhibition was -0.24% in [1]; 0.14% in assay [2]; -0.58% in assay [3]; 0.6% in assay [4]; 0.06% in [5]; -0.35% in assay [6]. The inhibition in assay [7] was 0.95%; in assay [8], 2.33%; in assay [9], -0.49%; in [10], -1.38%; in assay [11] it was 0.39%; in assay [12] it was -0.52%. The inhibition is 0.89% in assay [13]; 1.72% in [14]; -2.87% in assay [15]; -2.36% in assay [16]; 2.08% in [17]; 3.62% in assay [18]. Besides, the inhibition in assay [19] came out at 1.01%; in [20] it was 0.28%.

On to `CCOc1ccc2c(-c3ccnc(Nc4cc(OC)cc(C(F)(F)F)c4)n3)cnn2n1`, for which the inhibition in [1] was 0.02%; in [2] it was 0.45%; in assay [3], 0.01%; in assay [4] it was 0.53%; in assay [5] it was 0.18%; in assay [6] it was 0.45%. Further, the inhibition was 2.38% in assay [7]; 0.28% in assay [8]; -0.23% in [9]; 16.9% in [10]; -0.76% in assay [11]; -0.62% in [12]. Moreover, the inhibition was 0.09% in assay [13]; 0.13% in assay [14]; 1.4% in assay [15]; 2.37% in [16]; 1.07% in assay [17]; -0.61% in assay [18]. For the same molecule, the inhibition is 0.27% in [19] and 0.73% in assay [20].

`NS(=O)(=O)c1ccc(N/N=C2\C(=O)Nc3ccc(C(=O)NCc4ccncc4)cc32)cc1`: the inhibition is 1.33% in assay [1]; 1.28% in [2]; 2.42% in assay [3]; 1.92% in [4]; 1.54% in assay [5]; 1.99% in assay [6]. Further, the inhibition in [7] turned out to be 5.6%; in [8], 21.9%; in assay [9], 2.04%; in assay [10] it was 6.72%; in assay [11], 0.07%; in assay [12], 3.72%. Further, the inhibition in assay [13] was -0.38%; in assay [14], 2.29%; in assay [15] it was 5.11%; in assay [16], 9.08%; in assay [17] it was 3.9%; in assay [18], 14.5%. Moreover, the inhibition came to 1.29% in [19] and 6.6% in assay [20].
